Values joined by “and” are separate entries in the source; they are usually repeats but may differ in a detail not shown here. Equal entries are not always repeated. Records with an inconclusive call do not appear. A call without a number means that no potency is given here. Active and inactive are the calls of the source. Unless noted, how the calls were made is not given here.
Experiment: qHTS Assay for Identifying Gametocytocidal Compounds (AID 743244; active means well fitted curve in the direction sought with a large enough effect; an effect the other way counts as inactive or inconclusive;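 further: actives lower the fluorescent signal which means gametocytes are killed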)
Settings: P. falciparum 3D7 stage III-V gametocytes, alamarBlue, 72 h; max response: hits give low values
Procedure, shortened: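 Compounds are pinned into medium, gametocytes (stage III–V, 3D7, 20,000 cells/well) added, and plates held 72 h at 37 °C in 5% CO2. AlamarBlue follows for 24 h before fluorescence reading.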

SMILES	max response
NC1=NC(=O)C(c2ccccc2)O1 (stereo not drawn)	-7.8% (inactive)
Nc1ccccc1C(=O)O	3.13% (inactive)
CC(C)(C)NCC(O)c1ccccc1Cl (stereo not drawn)	-5.65% (inactive) and 5.12% (inactive)
NCCc1ccc(O)cc1	-2.18% (inactive) and 16.8% (inactive)

Experiment: qHTS assay for cell viability of HEK293 cells (AID 743288; active means well fitted curve in the direction sought with a large enough effect; an effect the other way counts as inactive or inconclusive; further: nearly all actives have a fitted effect of over 50% in size)
Settings: ATP luminescence (CellTiter-Glo), 18 h, hits give low values
Procedure, shortened: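 Parental HEK293 cells, 2,000 per well, preincubated at least 5 h at 37 C, then exposed to compounds in DMSO for 18 h at 37 C. Viability by CellTiter-Glo ATP luminescence after 30 min at room temperature.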

SMILES	max response
Nc1ccccc1	-4.37% (inactive)
Nc1ccccc1C(=O)O	2.79% (inactive)
COc1cc(OC)c(OC)cc1C=O	-1.47% (inactive)
NCCc1ccc(O)cc1	-6.56% (inactive)

Experiment: qHTS assay for cell viability of the p53RE-bla HCT-116 cell line (AID 743292; active means well fitted curve in the direction sought with a large enough effect; an effect the other way counts as inactive or inconclusive; further: nearly all actives have a fitted effect of over 55% in size)
Settings: p53RE-bla HCT-116 viability, ATP luminescence, 16 h; series mostly up to 95 µM
Procedure, shortened: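 Quantitative high-throughput format: compounds in DMSO were pinned onto p53RE-bla HCT-116 cells (4,000/well) and incubated 16 h at 37 C. Total intracellular ATP, read by CellTiter-Glo luminescence, reflects viable cell number.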

SMILES	Potency
Nc1ccccc1	inactive
Nc1ccccc1C(=O)O	inactive
COc1cc(OC)c(OC)cc1C=O	inactive
NCCc1ccc(O)cc1	inactive

Experiment: not given
Settings: Ebola virus entry assay, blue channel fluorescence

SMILES	outcome
CCCCNC(=O)NS(=O)(=O)c1ccc(N)cc1	inactive
NC1=NC(=O)C(c2ccccc2)O1 (stereo not drawn)	inactive
NC(=O)c1ccccc1O	inactive
C=CCN1CCc2nc(N)sc2CC1	inactive
CO[C@@]1(NC(=O)C(C(=O)O)c2ccc(O)cc2)C(=O)N2C(C(=O)O)=C(CSc3nnnn3C)CO[C@@H]21 (stereo partly drawn)	inactive
O=c1oc2ccccc2c(O)c1Cc1c(O)c2ccccc2oc1=O	inactive
CCOc1ncc(F)c(=O)[nH]1	inactive
Cc1c(NC(=O)c2cccnc2)c(=O)n(-c2ccccc2)n1C	inactive
Nc1ccccc1	inactive
NC(Cc1ccc(Cl)cc1)C(=O)O (stereo not drawn)	inactive
NC(CO)(CO)CO	inactive
Nc1ncnc2nc[nH]c12	inactive
O=c1c(-c2ccc(O)cc2)coc2cc(O)cc(O)c12	inactive
OC[C@H]1O[C@H](O[C@]2(CCl)O[C@H](CCl)[C@@H](O)[C@@H]2O)[C@H](O)[C@@H](O)[C@H]1Cl	inactive
CN1CC(=O)NC1=N	inactive
CC(=O)NCc1c(I)c(NC(C)=O)c(I)c(C(=O)O)c1I	inactive
CCCC(=O)Nc1ccc(O)c(C(C)=O)c1	inactive
CN=C(N)NC(=O)Nc1c(C)cccc1C	inactive

SMILES	outcome
O=S(=O)(O)CCS	inactive
O=C(O)CCC(=O)O	inactive
NC(CS)C(=O)O (stereo not drawn)	inactive
Nc1ccccc1C(=O)O	inactive
CCOC(=O)[C@H](CCc1ccccc1)N[C@@H](C)C(=O)N1CCC[C@H]1C(=O)O	inactive
CCCOC(=O)c1cncn1C(C)c1ccccc1 (stereo not drawn)	inactive
CCCCCCCCCCCCCCCCO	inactive
O=c1[nH]c(=O)n([C@H]2O[C@H](CO)[C@@H](O)[C@@H]2O)cc1/C=C\Br	inactive
CC(=O)Nc1ccc(CC(=O)O)cc1	inactive
CCCCCCCCCCCCCCCCCC(=O)O	inactive
C#CC(O)(C=CCl)CC (stereo not drawn)	inactive
CC(C)(C)NCC(O)c1cc(O)cc(O)c1 (stereo not drawn)	inactive
Nc1c(I)cc(I)c(C(=O)N(CCC(=O)O)c2ccccc2)c1I	inactive
c1ccc2sc(SN3CCOCC3)nc2c1	inactive
CC(C)(C)NCC(O)c1ccccc1Cl (stereo not drawn)	inactive
CCCCCCCC(=O)[O-].CCCCCCCC(=O)[O-].[Zn+2]	inactive
Cc1cnc(NS(=O)(=O)c2ccc(N)cc2)nc1	inactive
NCCc1ccc(O)cc1	inactive

Reference: PubChem BioAssay (NCATS)
